HTT promoter inh: HTT promoter inhibition | HEK293 HTT promoter firefly luciferase reporter, 24 h | Potency, µM (series often up to 57.5 µM), hits mostly inhibitors | actives 0.93% (n = 48,000) | AID 1508623; also: nearly all actives have a fitted effect of over 50% in size
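Firefly luciferase signal from promoter-reporter HEK293 cells was scaled between vehicle (0%) and zero RLU (-100%). Compounds were tested at final concentrations of up to 57.5 uM over 24 h at 37 degrees C. PTC124 at 50 uM final served as control inhibitor.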
S16 F2sN tox: cytotoxicity in S16 Pmp22-F2sN Schwann cells. S16 Pmp22-F2sN Schwann cells viability, CellTiter-Glo, 24 h. Potency, µM (titrated, usually from 57.5 µM), hits mostly cytotoxic. actives 0.48% (n = 43,000). AID 1508642; also: nearly all actives have a fitted effect of over 65% in size
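Rat S16 Schwann reporter line, 24 h treatment with library compounds delivered at 23 nL per well. Cell viability by CellTiter-Glo luminescence.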
FH mod: Identification of activators of human fumarate hydratase by quantitative high-throughput screening; AID 1347055, 2019; FH coupled MDH/diaphorase resazurin fluorescence, 15 min; actives 0.22% (n = 54,000); Potency, µM (top dose mostly 79.9 µM), actives largely listed as inhibitors; Fumarate hydratase, mitochondrial (Homo sapiens), P07954; also: the screen sought activators but most active calls are inhibition curves; nearly all actives have a fitted effect of over 45% in size
Target sequence (P07954 whole entry, looked up): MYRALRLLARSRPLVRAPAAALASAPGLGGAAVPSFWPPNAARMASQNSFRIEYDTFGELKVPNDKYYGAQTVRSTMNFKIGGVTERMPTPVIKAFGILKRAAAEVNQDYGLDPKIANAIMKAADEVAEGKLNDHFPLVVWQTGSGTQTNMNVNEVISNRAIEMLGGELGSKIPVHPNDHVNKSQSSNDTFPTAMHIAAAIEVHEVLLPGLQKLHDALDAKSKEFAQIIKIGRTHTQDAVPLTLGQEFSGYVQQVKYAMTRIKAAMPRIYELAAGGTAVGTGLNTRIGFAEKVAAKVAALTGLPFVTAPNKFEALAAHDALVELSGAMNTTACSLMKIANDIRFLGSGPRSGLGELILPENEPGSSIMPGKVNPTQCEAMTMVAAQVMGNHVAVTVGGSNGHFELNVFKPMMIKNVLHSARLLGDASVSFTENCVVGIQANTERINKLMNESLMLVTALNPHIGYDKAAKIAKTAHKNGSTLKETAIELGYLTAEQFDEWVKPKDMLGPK
PMP22 txn prim: PMP22 gene transcription modulation | S16 Pmp22-F2sN Schwann cells, FLuc/NLuc coincidence luminescence, 24 h | Potency, µM (series often up to 57.5 µM), usual class: inhibitors | actives 2% (n = 43,000) | AID 1508649; active = clear falling dose curves in both reporters; inconclusive = both reporters move, but less clearly or upward; inactive = either reporter flat; the % is the NLuc reporter signal
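Schwann cells carrying the coincidence reporter were exposed to library compounds for 24 h at 37C, then lysed and read for FLuc and, after quenching, NLuc luminescence on a CCD imager.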
HTT-AS promoter: HTT-AS promoter activation. Potency, µM (series often up to 57.5 µM), most hits filed as activators. HEK293 HTT-AS promoter firefly luciferase reporter, 24 h; response scale: percent change from vehicle, -100% = no light. actives 0.24% (n = 48,000). AID 1508624; also: nearly all actives have a fitted effect of over 55% in size
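Firefly luciferase signal from promoter-reporter HEK293 cells was scaled between vehicle (0%) and zero RLU (-100%). Compounds were tested at final concentrations of up to 57.5 uM over 24 h at 37 degrees C. PTC124 at 50 uM final served as control inhibitor.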
mTORC1 inh: inhibitors of mTORC1 signaling in Tsc2-/- p53-/- MEF cells; Tsc2-/- p53-/- MEF, phospho-rpS6 immunofluorescence/PI, 24 h; Potency, µM (top dose mostly 38.3 µM), most hits filed as inhibitors; actives 0.78% (n = 44,000); AID 493208; also: nearly all actives have a fitted effect of over 50% in size
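Compounds act on Tsc2-/-, p53-/- fibroblasts carrying an empty vector for 24 h before fixation and dual staining for phospho-S6 and DNA (propidium iodide). Values are percentages of cells above a rapamycin-defined pS6/PI threshold.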
NLuc sat counter: counter-screen for PMP22 expression modulators: NanoLuc inhibition, saturating substrate | Potency, µM (doses to about 57.5 µM), hits mostly inhibitors | Secreted NLuc enzyme (filtered S16 cell medium), Nano-Glo luminescence | actives 4% (n = 690) | shares compounds with PMP22 txn prim
NLuc Km ctr: inhibits NanoLuc under Km conditions, PMP22 counter-screen; shares compounds with PMP22 txn prim; actives 5% (n = 690); AID 1508639; secreted NLuc enzyme, coelenterazine luminescence, Km conditions; Potency, µM (highest dose often 57.5 µM), hits mostly inhibitors
FLuc counter: counter-screen for PMP22 expression modulators: firefly luciferase inhibition | AID 1508640 | 690 tested, under 10 active | shares compounds with PMP22 txn prim | purified P. pyralis FLuc, luminescence, 10 min | Potency, µM (series often up to 57.5 µM), usual class: inhibitors
S16 F2sN tox cnf: confirmation of cytotoxicity in S16 Pmp22-F2sN Schwann cells (luciferase reporters placed in the Pmp22 gene). shares compounds with PMP22 txn prim. actives 7% (n = 690). S16 Schwann cells viability, CellTiter-Glo ATP luminescence, 24 h. Potency, µM (top dose mostly 57.5 µM), hits mostly cytotoxic
PMP22 txn cnf: PMP22 transcription modulation, confirmatory; actives 22% (n = 690); Potency, µM (doses to about 57.5 µM), hits mostly inhibitors; AID 1508646; S16 Schwann cells Pmp22-F2sN, dual luciferase, 24 h; shares compounds with PMP22 txn prim; active = clear falling dose curves in both reporters; inconclusive = both reporters move, but less clearly or upward; inactive = either reporter flat; the % is the FLuc reporter signal
Numbers stand for hits; . = inactive; ? = inconclusive; / = no result shown. A selection: hits, their analogues and other compounds. The true share with any hit is near 3.3%. Unless noted, calls follow the shape of the dose curve; as a rule, active = well fitted curve in the direction sought with a large enough effect; inconclusive = small, poorly fitted or top-dose-only effect, or another doubt; inactive = no such curve, though single readings can be large; an effect the other way counts as inactive or inconclusive.

SMILES | HTT promoter inh | S16 F2sN tox | FH mod | PMP22 txn prim | HTT-AS promoter | mTORC1 inh | others
N#Cc1cc2c(nc1SCC(=O)Nc1ccc(OC(F)(F)F)cc1)C1CCN2CC1 | 28µM | ? | . | ? | . | .
Oc1ccc([C@H]2CNCc3c2ccc(O)c3O)cc1O | . | / | 31µM | / | . | /
C[C@@H]1CCC2[C@@H](C)C(=O)OC3O[C@@]4(C)CCC1[C@]32OO4 (stereo partly drawn) | / | / | . | / | / | /
COc1ccc(NC(C)=O)cc1NC(=O)c1cccn(Cc2ccccc2)c1=O | . | . | . | . | . | .
COc1ccsc1CNCC[C@@]1(c2ccccn2)CCOC2(CCCC2)C1 | / | / | . | / | / | /
CCCN1CCc2cc(O)cc3c2[C@H]1Cc1ccc(O)c(O)c1-3 | / | / | 14µM | / | / | /
COC1CC(O[C@H]2CC[C@]3(C=O)C4CC[C@]5(C)[C@@H](C6=CC(=O)OC6)CC[C@]5(O)[C@@H]4CC[C@@H]3C2)OC(C)C1O[C@@H]1O[C@H](CO)[C@@H](O[C@@H]2O[C@H](CO)[C@@H](O)[C@H](O)[C@H]2O)[C@H](O)[C@H]1O (stereo partly drawn) | / | / | . | / | / | /
Cc1oc(-c2ccc(Cl)cc2)nc1CN1CCC(C(=O)NCCCN2CCN(c3cccc(Cl)c3)CC2)CC1 | . | ? | ? | 13µM | . | ? | NLuc sat counter=?;NLuc Km ctr=?;FLuc counter=.;S16 F2sN tox cnf=17µM;PMP22 txn cnf=10µM
CCOc1ccc(NC(=O)c2cc3c(C)nn(-c4ccccc4)c3s2)cc1 | . | . | . | ? | . | 18µM
COC(=O)[C@]12CCCC(C)(C)C1CCc1cc(C(C)C)c(O)c(O)c12 (stereo partly drawn) | / | / | . | / | / | /
CN1CCc2cc(Cl)c(O)cc2[C@H]2c3ccccc3CC[C@@H]21 | . | / | . | / | . | /
CCOC(=O)C1=C(CN2CCN(c3ccc(C)cc3C)CC2)NC(=O)NC1c1ccc(OC)cc1 (stereo not drawn) | 28µM | ? | ? | ? | . | ?
Cc1cc(-c2ccc(C)c(S(=O)(=O)N3CCOc4ccc(Cl)cc43)c2)on1 | 28µM | . | . | ? | . | ?
CCCN1CCO[C@H]2c3cc(O)ccc3OC[C@@H]21 | / | / | . | / | / | /
CCOc1ccc(NC(=O)c2cccn(Cc3cccc(Cl)c3)c2=O)cc1 | 16µM | . | . | . | . | ?
Cc1ccc2oc(-c3ccc(Cl)cc3)c(O)c(=O)c2c1 | . | ? | . | ? | 2.5µM | 9.3µM
CN1CCc2cc(O)cc3c2[C@H]1Cc1ccc(O)c(O)c1-3 | / | / | 14µM | / | / | /
CCNC(=O)[C@H]1O[C@@H](n2cnc3c(N)ncnc32)[C@H](O)C1O (stereo partly drawn) | / | / | . | / | / | /
COc1ccc(NC(=O)c2cccn(Cc3ccc(Cl)cc3)c2=O)c(OC)c1 | 13µM | . | . | ? | . | .
Fc1cc(F)c2c(c1)[C@H]1C=CC[C@H]1C(c1cccnc1)N2 (stereo partly drawn) | / | / | . | / | / | /
COc1cc(C)[nH]c(=O)c1CNC(=O)c1c(C)n([C@H](C)C2CCOCC2)c2ccccc12 | / | / | . | / | / | /
O=C(N1CCCCC1Cc1ccccc1)n1cc(-c2ccc(-c3ccccc3)cc2)nn1 (stereo not drawn) | / | / | . | / | / | /

Assay outcomes: PubChem, National Center for Advancing Translational Sciences (NCATS)
